# CF NFkB block = blocks PAF-induced NF-kB reporter in cystic fibrosis cells; KKLEB NF-kB-GFP reporter, GFP fluorescence overnight; inhibition, % at 5 µM; 0.86% of 360,000 active;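 active = at least 50% inhibition at 5 µM, scaled per plate between neutral and stimulator controls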;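 also: PAF is a Pseudomonas aeruginosa culture filtrate used as stimulus; plate controls were PAF-stimulated DMSO wells for no effect and unstimulated DMSO wells for full effect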
# Peg3 prom inh-1 = reduces Peg3 promoter-driven luciferase expression in HeLa | HeLa PEG-Prom luciferase reporter, luminescence, overnight | inhibition, % at 20 µM | 1.7% of 360,000 active;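 active = inhibition of at least 50% at 20 µM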
# HIF-2a inh = blocks HIF-2a reporter activity. 786-0 RCC cells HIF-2a reporter, luciferase luminescence, overnight. inhibition, % at 18.8 µM. 0.72% of 360,000 active. AID 624352;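 active = inhibition of the luminescence signal of 40% or more relative to plate controls, in a single-dose primary screen at 18.75 µM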
# MITF TRPM1 inh = inhibitors of MITF-driven TRPM1 promoter in melanoma cells | inhibition, % at 12.5 µM | SK-MEL-5 TRPM1 promoter luciferase, 24 h | AID 488899 | 0.83% of 330,000 active;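 active = mean inhibition across replicates of 60% or more, whatever share of single replicates reaches that level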
# B2AR ag = activates human beta-2 adrenergic receptor causing internalization | Am2.2-beta2AR cells, FAP receptor internalization, flow cytometry | response, % (test concentration not listed) | 0.43% of 340,000 active;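 active = response above a set limit, near 3 SD of response in nonfluorescent compounds, cut at about 42% in these data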
# Target sequence (P07550 whole entry, looked up): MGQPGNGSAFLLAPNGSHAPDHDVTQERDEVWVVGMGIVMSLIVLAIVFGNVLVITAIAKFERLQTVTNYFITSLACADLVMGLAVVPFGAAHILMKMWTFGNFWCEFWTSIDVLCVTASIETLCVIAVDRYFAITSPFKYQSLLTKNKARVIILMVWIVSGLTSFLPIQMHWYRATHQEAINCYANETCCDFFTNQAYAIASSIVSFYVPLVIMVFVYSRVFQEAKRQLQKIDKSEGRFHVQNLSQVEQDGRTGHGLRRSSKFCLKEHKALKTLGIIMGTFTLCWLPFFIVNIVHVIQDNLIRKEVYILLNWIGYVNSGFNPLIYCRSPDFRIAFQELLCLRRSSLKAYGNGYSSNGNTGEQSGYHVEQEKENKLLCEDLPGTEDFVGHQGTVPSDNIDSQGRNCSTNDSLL
# KKLEB cytotox = counter-screen for CF NF-kB inhibitors: cytotoxicity. KKLEB CF airway cells viability, ATPlite luminescence, overnight; hits give low values; cells stimulated with P. aeruginosa culture filtrate. activity change (cytotoxicity), % at 5 µM. 0.36% of 360,000 active. AID 602141;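 active = corrected activity change at or below -50% at 5 µM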
# Peg3 prom inh-2 = confirmation of Peg3 promoter inhibitors; inhibition, % at 20 µM; HeLa PEG-Prom luciferase reporter, luminescence, overnight; shares compounds with Peg3 prom inh-1; 84% of 1,300 active; AID 602417;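 active = at 20 µM dose, 40% or more inhibition averaged across four replicates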
# CF NFkB inh conf = CF NF-kB inhibition confirmation, single concentration; shares compounds with CF NFkB block; KKLEB CF airway cells, PAF-induced NF-kB-GFP fluorescence, overnight; inhibition, % at 5 µM; 64% of 1,300 active; in the data active = inhibition above about 40%;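 also: stimulus PAF is a Pseudomonas aeruginosa filtrate and not platelet activating factor; plate controls were DMSO wells with stimulus for no effect and unstimulated DMSO wells for full effect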
# Mdm2 MdmX conf = Mdm2/MdmX (human) interaction inhibition, confirmed; inhibition, % at 8 µM; 99% of 740 active; SaOS-2 split-luciferase Mdm2/MdmX complementation, luminescence; shares compounds with HIF-2a inh;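 active = mean inhibition of the luminescence signal across two replicates at or above 26 percent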
# HIF-2a conf = HIF-2a inhibition, single concentration confirmation; 56% of 1,800 active; 786-0 RCC cells, HIF-2a luciferase reporter luminescence, overnight; inhibition, % at 18.8 µM; AID 651580; shares compounds with HIF-2a inh;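 active = mean inhibition across four replicates of at least 40 percent at the single tested concentration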
# HIF-1a cs = HIF-1a inhibition counter-screen for HIF-2a hits; MiaPaCa-2 HIF-1a luciferase reporter, desferoxamine, overnight; 72% of 1,800 active; inhibition, % at 18.8 µM; AID 651589; shares compounds with HIF-2a inh;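 active = mean inhibition of the reporter signal across four replicates at the single tested dose of 50% or more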
# * marks the source's active call; other numbers are inactive results; x = no result given. A selection: hits, their analogues and other compounds. The true share with any hit is near 2.8%.
SMILES,CF NFkB block,Peg3 prom inh-1,HIF-2a inh,MITF TRPM1 inh,B2AR ag,KKLEB cytotox,CF NFkB inh conf,others
N#CC(c1ccccc1)N1CCOCC1 (configuration not stated),4,4,16,4,3,-22,x,
COc1ccc2c(c1)[nH]c1c(C)nccc12,57*,18,38*,18,-3,6,83*,HIF-2a conf=12;HIF-1a cs=86*
CCOC(=O)/C(CCCN(CC)CC)=N\O,-10,14,11,14,-3,3,x,
COc1cc2c(c(OC)c1O)-c1ccc(OC)c(=O)cc1C(NC(=O)C(F)(F)F)CC2 (configuration not stated),51*,-19,18,34,5,-23,87*,
COc1ccc(-n2nnnc2C(CCc2ccccc2)N2CCC(n3c(=O)[nH]c4ccccc43)CC2)cc1 (configuration not stated),75*,99*,-49,x,x,-17,88*,
CCCCn1c(C)c(C(=O)O)c2cc(OC)c3ccccc3c21,22,12,13,19,3,4,x,
COc1ccc(C(c2nnnn2-c2ccc(OC)cc2)N2CCC3(CC2)C(=O)NCN3c2ccccc2)cc1 (configuration not stated),-9,31,6,x,x,0,x,
COc1ccc(C(=O)N2CCCC2=O)cc1,-17,-2,4,16,10,-4,x,
CC12CC(=O)C3C(CCC4CC(=O)C=CC43C)C1CCC2=O (configuration not stated),66*,1,23,-2,-13,19,5,
O=[N+]([O-])c1cc(F)c(N2CCCCCC2)cc1N1CCNCC1,26,99*,-3,6,23,-23,x,Peg3 prom inh-2=97*
CC1CCC(NC(=O)CNC(=S)N2CC3CC(C2)c2cccc(=O)n2C3)CC1 (configuration not stated),4,-1,1,1,9,1,x,
COC(COC(N)=O)C1=C(N2CC2)C(=O)C(C)=C(N2CC2)C1=O (configuration not stated),89*,98*,-5,-3,-14,-37,x,Peg3 prom inh-2=97*
Nc1nnc(P(c2ccccc2)c2ccccc2)s1,5,21,15,-7,4,-6,x,
CC1=CC2/C=C(\C)CCC(O)C(O)/C=C/C(=O)C23C(=O)NC(CC(C)C)C3C1C (configuration not stated),92*,108*,93*,97*,40,-64*,x,Peg3 prom inh-2=98*;Mdm2 MdmX conf=103*;HIF-2a conf=99*;HIF-1a cs=102*
C[C@@H]1O[C@@H](O[C@@H]2C=C3CCC4C(CC[C@]5(C)[C@@H](c6ccc(=O)oc6)CC[C@]45O)[C@@]3(C)CC2)[C@H](O)[C@H](O)[C@H]1O (some centres not stated),88*,95*,90*,82*,5,-62*,x,Peg3 prom inh-2=97*;Mdm2 MdmX conf=87*;HIF-2a conf=43*;HIF-1a cs=105*
Cc1cc(C)c(S(=O)(=O)N2Cc3ccccc3-n3nncc3C2)c(C)c1,-5,21,17,x,x,-6,x,
CCOC(=O)[C@]12Cc3cc(OC)ccc3[C@H]1N(Cc1ccccc1)C(=O)c1ccccc12,6,17,5,6,10,6,x,
CC(Cc1ccc(O)cc1)NCC(O)c1cc(O)cc(O)c1 (configuration not stated),10,4,6,-7,x,-6,x,
C[C@]12CCC(=O)C[C@@H]1CC[C@@H]1[C@@H]2CC[C@]2(C)[C@@H](O)CC[C@@H]12,-6,36,4,10,-4,4,x,
COc1ccc(C(c2nnnn2-c2ccc3c(c2)OCCO3)N2CCC(n3c(=O)[nH]c4ccccc43)CC2)cc1 (configuration not stated),61*,63*,-20,x,x,5,35,
O=Cc1cn(Cc2ccccc2F)c2ccccc12,12,19,12,6,0,13,x,
O=C1C=CC(=O)C2C1C1(Cl)C(Cl)=C(Cl)C2(Cl)C1(Cl)Cl (configuration not stated),54*,65*,23,-4,1,-1,31,
C=C1C(C)C2C(Cc3ccccc3)NC(=O)C23OC(=O)/C=C/C(O)CCCC(C)C/C=C/C3C1O (configuration not stated),76*,58*,-5,-4,20,-29,97*,
COc1ccc(C(=O)Cn2c(NCCCl)nc3ccccc32)cc1,0,21,10,7,-6,0,x,
COc1cc2c(c(OC)c1OC)-c1ccc(C(=O)O)cc1[C@@H](NC(C)=O)CC2,-9,-7,10,-6,-5,15,x,
CCCC12CN3CCN(CC(C3)/C1=N\NC(=O)c1ccncc1)C2,-18,12,10,5,3,12,x,
Cc1ccccc1CN1Cc2cnnn2-c2ccccc2C1C#N (configuration not stated),38,95*,92*,98*,41,-11,x,Peg3 prom inh-2=98*;HIF-2a conf=97*;HIF-1a cs=107*
CCCCn1nnnc1C(CCc1ccccc1)N1CCC(n2c(=O)[nH]c3ccccc32)CC1 (configuration not stated),88*,82*,-16,x,x,-9,74*,
C[C@H]1CCCC(=O)CCC/C=C/c2cc(O)cc(O)c2C(=O)O1,51*,18,21,7,-2,10,58*,

# Screening data: PubChem BioAssay, several laboratories
